Source: PubChem BioAssay
PfHsp40 rescue – compounds rescuing yeast from Plasmodium falciparum HSP40 toxicity. S. cerevisiae expressing PfHsp40, growth rescue, ATP luminescence. growth rescue, % at 12.5 µM. hit rate 0.68% among 340,000. AID 504582; in the data active = growth rescue above about 28%, passing the limit was not always enough;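 also: yeast W303a lacking pdr1 and pdr3 grown in galactose medium; growth measured after three days at 30 °C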
CCHF vOTU inh – CCHFV vOTU protease inhibition; Pep-AMC fluorescence; inhibition, % at 11.5 µM; hit rate 0.55% among 370,000; in the data active = inhibition above about 30%; also: 0% = vehicle wells with enzyme and 100% = no enzyme wells
BJeLR lethal – BJeLR cell viability loss; BJeLR (HRASV12) viability, CellTiter-Glo ATP luminescence, 48 h; inhibition, % (no concentration beside the values); hit rate 0.17% among 300,000; AID 1554; in the data active = inhibition above about 50%
PrPC TRFRET – inhibitors of human cell surface prion protein PrPC; hit rate 0.43% among 370,000; inhibition, % at 13.8 µM; TR-FRET read-out; in the data active = inhibition above about 24%; also: 0% = median of the test wells and 100% = reference compound wells
Y pestis TopoI – inhibitors of Yersinia pestis topoisomerase I; activity, % at 10 µM; Y. pestis Topo-I cleavage product accumulation, plate reader; hit rate 0.064% among 360,000; in the data active = activity above about 50%, passing the limit was not always enough
PrP 5UTR inh – inhibition of PrP 5' UTR reporter expression. cell-based PrP 5' UTR mRNA reporter, plate reader. inhibition, % (concentration not given with the values). hit rate 0.35% among 340,000. AID 488862; in the data active = inhibition above about 52%; also: 0 = median of the neutral control wells
PrPC confirm – cell surface PrPC inhibition, TR-FRET confirmation; shares compounds with PrPC TRFRET; cell surface PrPC level; inhibition, % at 13.8 µM; hit rate 65% among 1,500; in the data active = inhibition above about 25%
LD9 cytotox – counter-screen for PrPc inhibitors: cytotoxicity in LD9 cells; shares compounds with PrPC TRFRET; luminescence viability; inhibition, % at 13.8 µM; hit rate 29% among 1,500; AID 743201; in the data active = inhibition above about 9.5%
Starred values were filed as active, the others as inactive; nt = no result given. The list is not random: actives were taken first. Their share in the collection is about 2%.

SMILES	PfHsp40 rescue	CCHF vOTU inh	BJeLR lethal	PrPC TRFRET	Y pestis TopoI	PrP 5UTR inh	PrPC confirm	LD9 cytotox
CCCCNC(=O)CSc1nc(Cc2ccccc2)nc2ccccc12	-1	2	9	28*	4	-15	38*	-6
Nc1ccn([C@@H]2O[C@H](C(=O)N[C@H](Cc3ccccc3)C(=O)N[C@H]3CCCCNC3=O)[C@@H](O)[C@H]2O)c(=O)n1	nt	-7	nt	6	nt	nt	nt	nt
CCN(CC)c1ccc(/C=C2/C(=O)N(c3ccc([N+](=O)[O-])cc3)N=C2N2CCOCC2)cc1	nt	nt	-1	nt	nt	nt	nt	nt
CC(=O)c1nnn(-c2nc(N)nc(N(c3ccccc3)c3ccccc3)n2)c1C	0	-3	3	25*	15	-14	91*	-7
OC(c1ccccc1)(c1ccccc1)C1CCN(CCCOc2cccc(C(F)(F)F)c2)CC1	nt	22	nt	-6	nt	nt	nt	nt
O=C(Nc1ccc(OC(F)F)cc1)Nc1cccc(C(F)(F)F)c1	0	8	6	35*	-8	-15	23	22*
O=C(Nc1nccs1)c1ccc(COc2ccccc2Br)o1	1	15	-9	26*	-7	-20	22	5
CCCCOc1ccc(C(=O)n2ccc3ccc(-c4ccc5ccn(Cc6ccccc6)c5c4)cc32)cc1	nt	-4	nt	5	nt	nt	nt	nt
C[C@@H](C[C@@H](O)[C@H](O)C(C)(C)O)[C@@H]1CC[C@]2(C)C3=CC[C@H]4C(C)(C)C(=O)CC[C@]4(C)[C@H]3CC[C@@]12C	-2	-3	3	4	13	-12	nt	nt
COc1ccc(OC)c(C2C(C(N)=O)=C(C)Nc3nc(-c4cccc(Cl)c4)nn32)c1 (stereo not given)	-1	0	0	42*	2	-23	34*	0
O=C1NC[C@H](Cc2ccccc2)N(CCc2cc(C(F)(F)F)cc(C(F)(F)F)c2)C1=O	nt	13	nt	2	nt	nt	nt	nt
O=c1[nH]c(CN2CCN(c3ccc(O)cc3)CC2)nc2scc(-c3ccc(Cl)cc3)c12	0	-5	30	26*	11	-4	39*	13*
C=CCn1c2ccccc2c2nnc(SCCN3CCCCC3)nc21	1	-4	-6	-15	1	-11	nt	nt
CCOc1ccc(C(=O)Nc2ccc3[nH]ncc3c2)cc1	0	-3	6	33*	5	-48	7	1
COc1ccc(NC(=O)c2nnn(CC(=O)Nc3ccc4c(c3)OCO4)c2N)cc1OC	0	4	11	-4	-5	7	nt	nt
CCCCOc1ccc(C(=O)NC2CCCCN(C(C)C)C2=O)cc1 (stereo not given)	nt	-1	nt	10	nt	nt	nt	nt
CC1CCCCC1Nc1nc2ccc(Cl)cc2n2cnnc12 (stereo not given)	27*	21	11	34*	3	1	18	-1
Cc1cc(Br)c2nc3c(c(C(=O)O)c2c1)CCCCC3	-2	-16	-6	117*	-1	-4	132*	-4
N#Cc1cccc(NC(=O)c2cc(C3CCCCN3S(=O)(=O)c3ccccc3)on2)c1 (stereo not given)	nt	10	nt	26*	-6	nt	17	-2
N#Cc1ccc2nc(-c3ccc(CN4CCC(n5c(=O)[nH]c6ccccc65)CC4)cc3)c(-c3ccccc3)nc2c1	nt	-5	nt	-5	nt	nt	nt	nt
Cc1cc(SCc2cc(=O)n3ccsc3n2)nc2ccccc12	-1	-2	-5	-1	3	-12	nt	nt
O=C([C@@H]1C[C@H]1c1ccccc1)N1CC[C@H]2[C@H](CCCN2Cc2cc(F)cc(F)c2)C1	nt	6	nt	1	nt	nt	nt	nt
O=C(O)CCC1(CCC(=O)O)c2ccccc2-c2ccccc21	-3	10	1	7	-13	-51	nt	nt
CCCCOCCCNC(=O)C[C@@H]1C(=O)N(Cc2ccc(OC)cc2)/C2=C/CCCCC[C@@]21C(=O)OCC	nt	19	nt	2	nt	nt	nt	nt
CC(CNC(=O)c1cc(COc2ccc3ncccc3c2)on1)c1ccccc1 (stereo not given)	9	2	-1	25*	38	-21	22	17*
SMILES	PfHsp40 rescue	CCHF vOTU inh	BJeLR lethal	PrPC TRFRET	Y pestis TopoI	PrP 5UTR inh	PrPC confirm	LD9 cytotox
COc1ccccc1Cn1c(=S)[nH]c2ccccc2c1=O	-1	7	-2	62*	0	3	90*	-1
O=C(Nc1ccc(F)cc1)c1nc(S(=O)(=O)Cc2ccccc2)ncc1Cl	1	11	36	66*	4	-7	64*	94*
Cc1onc(-c2ccccc2)c1C(=O)Oc1cccnc1	0	4	2	30*	-7	-22	1	-7
CN1CCCCC(NC(=O)C23CC4CC(CC(C4)C2)C3)C1=O (stereo not given)	nt	1	nt	-9	nt	nt	nt	nt
COC(=O)c1sc(NC(=O)C2CCCCC2C(=O)O)c(C(=O)OC)c1C (stereo not given)	-1	11	-6	27*	0	-20	42*	-9
COc1ccc(-n2c(SCC(=O)Nc3ccc(Oc4ccccc4)cc3)nnc2-c2ccco2)cc1	nt	2	nt	-10	nt	nt	nt	nt
CN1C(c2ccccc2)CC2CN(c3ccccc3)C(=O)C21 (stereo not given)	nt	-3	nt	0	nt	nt	nt	nt
C=C1C(=O)OC2CC1C(OC(C)=O)CC(C)=CCCC(C)=CCCC2(C)O (stereo not given)	nt	-5	nt	29*	26	nt	33*	43*
Cc1cc(Br)cn2c(Cc3cccc(F)c3)c(-c3ccco3)nc12	nt	3	nt	nt	nt	nt	nt	nt
NC(=O)c1cc(NC(=O)c2cc(Br)c(Br)s2)cc(C(N)=O)c1	2	-17	-2	46*	6	-25	47*	0
Cc1cc(CN(C)C(=O)c2cc(COc3ccc4ncccc4c3)on2)on1	1	-5	18	17	4	-9	nt	nt
CC(C)CNC(=O)OCc1cn(Cc2ccccc2F)nn1	nt	-4	nt	-1	nt	nt	nt	nt
CCN1/C(=C/C=C/C2=[N+](CC)c3ccccc3C2(C)C)C(C)(C)c2ccccc21	nt	13	nt	77*	-6	nt	96*	78*
O=c1c2cn[nH]c2[nH]c(=S)n1-c1cccc2ccccc12	-1	9	3	40*	-1	-23	46*	-6
CC(C)(C)c1ccc(-n2nc(C#N)c(Cl)cc2=O)cc1	146*	8	56*	69*	-1	-76	70*	98*
Cc1cccc(NC(=O)Cn2cc(C(=O)C3CC3)c3ccccc32)c1C	-1	22	-1	31*	-2	10	23	22*
Cc1cccc(Cn2cc(COC(=O)NCCc3ccccc3)nn2)c1	nt	-4	nt	9	nt	nt	nt	nt
